Several values for one entry are separate records, joined by “and”; a condition that tells them apart may be missing. Identical values can stand only once. Results filed as inconclusive are left out. A call without a number means that no potency is given here. The source holds several records for some structures; these can differ, active in one and inactive in another. Activity calls are given as the source filed them. Unless noted, calls come from the whole dose curve; as a rule, active = well fitted curve in the direction sought with a large enough effect in the repeat runs; inconclusive = weak or mixed curves; inactive = no such curve, though single readings can be large; an effect the other way counts as inactive or inconclusive.
Columns and labels:
[1] = qHTS assay to identify small molecule antagonists of the estrogen related receptor (ERR) signaling pathway from Tox21 library - cell viability counter screen (AID 1224834); note: nearly all actives have a fitted effect of over 30% in size
Outline: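 CellTiter-Fluor fluorescence, read after 30 min at 37 C, measures viability of ERR cells. Cells plated at 2,000/well and incubated 6 h before pin-tool compound addition, then exposed 17.5 hours at 37 C.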

[2] = biological target: Luciferin 4-monooxygenase (Photinus pyralis) (UniProt P08659); assay: qHTS assay to identify small molecule inhibitors of firefly luciferase (AID 1224835); note: nearly all actives have a fitted effect of over 25% in size; note: potency is the fitted concentration of half-maximal effect
Outline: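 Biochemical qHTS: compounds run as interplate titrations against purified firefly enzyme, with D-luciferin and ATP each at its KM concentration. Light output recorded by CCD imaging.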

[3] = qHTS assay to identify small molecule agonists of the constitutive androstane receptor (CAR) signaling pathway - cell viability counter screen (AID 1224836); note: series mostly up to about 92 µM; nearly all actives have a fitted effect of over 45% in size
Outline: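 Cells were seeded and incubated 4 hrs. Compounds were added across 15 concentrations together with PK11195 at 0.75 uM final. Plates were incubated 23 hrs at 37 C. CellTiter-Fluor was added and fluorescence measured.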

[4] = qHTS assay to identify small molecule antagonists of the constitutive androstane receptor (CAR) signaling pathway - cell viability counter screen (AID 1224837); note: series mostly up to about 92 µM; nearly all actives have a fitted effect of over 45% in size
Outline: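 Cytotoxicity counter-screen: CellTiter-Fluor fluorescence after 23 h compound exposure (15-point qHTS) in double-stable HepG2-CYP2B6-hCAR cells, with 50 nM CITCO added.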

[5] = qHTS assay to identify small molecule antagonists of the estrogen related receptor signaling pathway with the pleiotropic PPARgamma coactivator (PGC) from Tox21 10K library - cell viability counter screen (AID 1224840; active = well fitted cell-killing curve with a large enough effect in the repeat runs, not every such curve was filed as active; note: nearly all actives have a fitted effect of over 40% in size)
Outline: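 Counter-screen for cytotoxicity: after 17.5 h compound exposure at 37 C, CellTiter-Fluor reagent added to PGC/ERR cells for 30 min and fluorescence read. Cells were seeded at 2,000 per well 6 h before dosing.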

[6] = qHTS assay to identify small molecule antagonists of the estrogen related receptor signaling pathway with the pleiotropic PPARgamma coactivator (PGC) from Tox21 10K library (AID 1224841; call rule not given here; note: actives are mostly falling curves and most rising ones were filed inactive; nearly all actives have a fitted effect of over 50% in size; note: potency is the fitted concentration of half-maximal effect)
Outline: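 Luminescence (One-Glo, 30 min at room temperature) after 18 h compound treatment at 37 C of PGC/ERR reporter cells plated at 2,000 cells/well and settled 6 h beforehand.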

[7] = biological target: Thyrotropin receptor (Homo sapiens) (UniProt P16473); assay: qHTS assay to identify small molecule agonists of the thyroid stimulating hormone receptor (TSHR) signaling pathway (AID 1224843; calls by dose curve; note: nearly all actives have a fitted effect of over 45% in size; note: potency is the fitted concentration of half-maximal effect)
Outline: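 HEK293/TSHR, 800 cells/well; cpd 30 min RT; add cAMP-d2 + anti-cAMP-cryptate, 1 h RT; fluorescence read on plate reader. 15-pt titration, n=3.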

[8] = biological target: Nuclear receptor subfamily 1 group I member 3 (Homo sapiens) (UniProt Q14994); assay: qHTS assay to identify small molecule agonists of the constitutive androstane receptor (CAR) signaling pathway (AID 1224839); note: nearly all actives have a fitted effect of over 15% in size; note: potency is the fitted concentration of half-maximal effect
Outline: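 Cells were plated and incubated 4 hrs, then dosed with compounds at 15 concentrations. PK11195 was added to 0.75 uM final. After 24 hrs at 37 C, luciferase luminescence was measured.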

[9] = qHTS assay to identify small molecule agonists of the estrogen related receptor signaling pathway with the pleiotropic PPARgamma coactivator (PGC) from Tox21 10K library (AID 1224842); note: nearly all actives have a fitted effect of over 15% in size
Outline: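 PGC/ERR reporter cell line, 2,000 cells per well, incubated 6 h at 37 C before 23 nL compound in DMSO was added. After 18 h at 37 C, One-Glo luminescence read following 30 min at room temperature.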

Luciferin 4-monooxygenase (Photinus pyralis), sequence (P08659 whole entry, looked up): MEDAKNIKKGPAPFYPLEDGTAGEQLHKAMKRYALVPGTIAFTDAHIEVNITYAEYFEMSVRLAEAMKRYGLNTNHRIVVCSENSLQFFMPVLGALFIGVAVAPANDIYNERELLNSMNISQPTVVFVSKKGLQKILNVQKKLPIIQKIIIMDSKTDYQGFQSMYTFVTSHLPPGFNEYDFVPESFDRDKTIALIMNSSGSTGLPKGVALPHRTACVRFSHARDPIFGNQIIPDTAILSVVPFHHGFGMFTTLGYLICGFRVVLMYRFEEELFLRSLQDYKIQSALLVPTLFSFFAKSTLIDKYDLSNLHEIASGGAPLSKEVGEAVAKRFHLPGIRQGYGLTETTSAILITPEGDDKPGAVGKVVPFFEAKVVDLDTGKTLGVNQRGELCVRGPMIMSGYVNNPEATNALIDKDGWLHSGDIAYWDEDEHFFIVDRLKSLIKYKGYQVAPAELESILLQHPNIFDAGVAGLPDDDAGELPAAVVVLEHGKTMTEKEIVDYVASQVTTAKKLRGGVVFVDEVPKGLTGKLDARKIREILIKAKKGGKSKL
Thyrotropin receptor (Homo sapiens), sequence (P16473 whole entry, looked up): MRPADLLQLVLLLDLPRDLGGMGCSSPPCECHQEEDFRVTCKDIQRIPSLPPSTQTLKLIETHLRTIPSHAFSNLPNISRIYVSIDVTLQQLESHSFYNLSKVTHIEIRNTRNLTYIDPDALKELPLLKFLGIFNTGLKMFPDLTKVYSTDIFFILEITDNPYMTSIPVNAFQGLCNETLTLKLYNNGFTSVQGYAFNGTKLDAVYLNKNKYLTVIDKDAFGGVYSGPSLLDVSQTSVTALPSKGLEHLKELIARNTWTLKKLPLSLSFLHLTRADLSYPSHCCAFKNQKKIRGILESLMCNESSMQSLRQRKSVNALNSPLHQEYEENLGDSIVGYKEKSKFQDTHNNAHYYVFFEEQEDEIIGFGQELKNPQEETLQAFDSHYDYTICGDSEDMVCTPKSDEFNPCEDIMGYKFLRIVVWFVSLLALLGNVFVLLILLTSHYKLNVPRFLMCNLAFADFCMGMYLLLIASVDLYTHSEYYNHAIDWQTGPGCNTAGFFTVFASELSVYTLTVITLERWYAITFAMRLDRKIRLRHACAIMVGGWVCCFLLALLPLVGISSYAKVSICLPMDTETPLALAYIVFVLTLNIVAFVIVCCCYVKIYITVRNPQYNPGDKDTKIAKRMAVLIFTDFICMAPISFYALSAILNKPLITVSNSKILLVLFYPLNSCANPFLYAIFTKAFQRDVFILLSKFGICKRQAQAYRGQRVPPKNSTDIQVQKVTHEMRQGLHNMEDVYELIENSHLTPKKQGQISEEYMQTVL
Nuclear receptor subfamily 1 group I member 3 (Homo sapiens), sequence (Q14994 whole entry, looked up): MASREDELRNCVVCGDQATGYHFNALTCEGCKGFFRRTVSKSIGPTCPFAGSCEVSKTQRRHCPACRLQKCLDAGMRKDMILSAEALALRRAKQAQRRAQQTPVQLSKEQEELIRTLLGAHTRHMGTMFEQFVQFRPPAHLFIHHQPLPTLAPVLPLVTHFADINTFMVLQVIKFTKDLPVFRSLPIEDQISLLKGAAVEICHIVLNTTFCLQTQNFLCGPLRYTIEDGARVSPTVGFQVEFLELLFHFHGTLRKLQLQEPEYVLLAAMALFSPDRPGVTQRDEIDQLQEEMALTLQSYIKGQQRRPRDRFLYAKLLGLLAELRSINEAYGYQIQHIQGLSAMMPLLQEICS

Row | SMILES | Potency [1] | Potency [2] | Potency [3] | Potency [4] | Potency [5] | Potency [6] | Potency [7] | Potency [8] | Potency [9]
1 | c1ccc(NNc2ccccc2)cc1 | inactive | 25.4 µM (active) and 17.8 µM (active) | inactive | inactive | inactive | inactive | inactive | – | –
2 | Cc1cc(Cl)ccc1OCCCC(=O)O | inactive | 73.8 µM (active) | inactive | inactive | inactive | – | inactive | inactive | –
3 | CCC(CC)Nc1c([N+](=O)[O-])cc(C)c(C)c1[N+](=O)[O-] | inactive | inactive | inactive | inactive | inactive | inactive | inactive | 49.2 µM (active) and 24.3 µM (active) | inactive
4 | CNC(=O)N(C)c1nnc(C(C)(C)C)s1 | inactive | inactive | inactive | inactive | inactive | – | inactive | inactive | –
5 | COP(=O)(OC)OC | inactive | inactive | inactive | inactive | inactive | inactive | inactive | inactive | –
6 | CCOP(=S)(OCC)O/N=C(\C#N)c1ccccc1 | inactive | inactive | inactive | inactive | inactive | inactive | inactive | – | inactive
7 | CCC(C)(C)c1ccc(O)cc1 | inactive | 40.4 µM (active) and 63.3 µM (active) | inactive | inactive | inactive | inactive | inactive | – | –
8 | Cc1ccc(OP(=O)(Oc2ccc(C)cc2)Oc2ccc(C)cc2)cc1 | inactive | inactive | inactive | inactive | inactive | inactive | 12.2 µM (active) and 30.6 µM (active) | – | –
9 | Cc1ccccc1[N+](=O)[O-] | inactive | inactive | inactive | inactive | inactive | – | inactive | inactive | –
10 | N#CC(Br)Br | inactive | inactive | inactive | inactive | inactive | – | inactive | inactive | –
11 | O=C(O)CC[N+](=O)[O-] | inactive | inactive | inactive | inactive | inactive | – | – | – | –
12 | Brc1ccc(Oc2cc(Br)c(Br)cc2Br)c(Br)c1 | inactive | inactive | inactive | inactive | inactive | inactive | – | – | –
13 | C=CCN(CC=C)C(=O)C(Cl)Cl | inactive | inactive | inactive | inactive | inactive | – | inactive | inactive | –
14 | CCCCC(CC)COC(=O)c1ccc(C(=O)OCC(CC)CCCC)c(C(=O)OCC(CC)CCCC)c1 (centres undefined) | inactive | inactive | inactive | inactive | inactive | – | inactive | inactive | –
15 | C=C(C)C(=O)OCC1CO1 (centres undefined) | inactive | inactive | inactive | inactive | inactive | inactive | inactive | inactive | –
16 | ClC1C(Cl)C(Cl)C(Cl)C(Cl)C1Cl (centres undefined) | inactive | inactive | inactive | inactive | inactive | inactive and 68.6 µM (active) | – | – | –
17 | O=[N+]([O-])c1c(Cl)c(Cl)c(Cl)c(Cl)c1Cl | inactive | inactive | inactive | inactive | inactive | – | – | – | –

Row | SMILES | Potency [1] | Potency [2] | Potency [3] | Potency [4] | Potency [5] | Potency [6] | Potency [7] | Potency [8] | Potency [9]
18 | Nn1cnnc1 | inactive | inactive | inactive | inactive | inactive | – | inactive | inactive | –
19 | CCN(CC)C(=O)SCc1ccc(Cl)cc1 | inactive | 35.6 µM (active) | inactive | inactive | inactive | inactive | – | – | –
20 | CCCCNC(=O)n1c(NC(=O)OC)nc2ccccc21 | inactive | 63 µM (active) | inactive | inactive | inactive | – | inactive | 54.2 µM (active) | –
21 | CC(C)N(C(=O)SCC(Cl)=C(Cl)Cl)C(C)C | inactive | inactive | inactive | inactive | inactive | – | 30.2 µM (active) and 15.4 µM (active) | inactive | –
22 | O=S(=O)(Oc1ccc(Cl)cc1)c1ccc(Cl)cc1 | inactive | inactive | inactive | inactive | inactive | inactive | inactive | 69.5 µM (active) and 48.6 µM (active) | inactive
23 | C=CCc1ccc2c(c1)OCO2 | inactive | inactive | inactive | inactive | inactive | – | inactive | inactive | –
24 | CCCCCCOC(=O)c1ccccc1C(=O)OCCCCCC | inactive | inactive | inactive | inactive | inactive | – | inactive | 27.9 µM (active) and 30.6 µM (active) | –
25 | CCCCN(CC)c1c([N+](=O)[O-])cc(C(F)(F)F)cc1[N+](=O)[O-] | inactive | inactive | inactive | inactive | inactive | inactive | 8.77 µM (active) and 12.2 µM (active) | – | –
26 | O=C1C=CC(=O)C=C1 | inactive | 31.9 µM (active) and 22.4 µM (active) | inactive | inactive | inactive | – | inactive | inactive | –
27 | CCN(CC)N=O | inactive | inactive | inactive | inactive | inactive | inactive | inactive | – | inactive
28 | CCCCCCCCOC(=O)c1ccccc1C(=O)OCCCCCCCC | inactive | inactive | inactive | inactive | inactive | – | inactive | inactive and 17.2 µM (active) | –
29 | C=CC(=O)OCCO | inactive | inactive | inactive | inactive | inactive | – | inactive | inactive | –
30 | N#Cc1cc(Br)c(O)c(Br)c1 | inactive | inactive | inactive | inactive | inactive | 54.4 µM (active) and 41.7 µM (active) | inactive | inactive | –
31 | Cc1cccc(N)c1N | inactive | 30.6 µM (active) | inactive | inactive | inactive | inactive | inactive | 59.1 µM (active) and 54.5 µM (active) | –
32 | C=CCc1ccc(OC)cc1 | inactive | inactive | inactive | inactive | inactive | – | inactive | inactive | –
33 | CC(C)c1ccc(CO)cc1 | inactive | inactive | inactive | inactive | inactive | inactive | inactive | – | –

— PubChem BioAssay (Tox21)
